Bioassay records (PubChem BioAssay)
Compounds with a hit are over-represented: about 0.37% of the library has one in this group of screens.
Rab2 wt GTP = changes GTP binding to wildtype dog Rab2A, up or down | 0.19% of 190,000 active | GST-Rab2 wt beads, Bodipy-GTP binding, flow cytometry | P61105 | GTP binding activity, % at 10 µM;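 active = GTP binding activity at least 20 points away from 100%, either lowered or raised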;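 also: 0% = beads with excess unlabeled GTP and 100% = no-compound control corrected for plate trend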
Rab7 wt modul = alters GTP binding to wildtype dog Rab7 | 0.055% of 190,000 active | GTP binding activity (percent of control), % at 10 µM | GST-Rab7 beads, fluorescent GTP binding, flow cytometry; actives lie on both sides; untreated = 100%, excess cold GTP = 0%;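 active = fluorescent GTP binding to Rab7 beads changed by at least 20 points from the 100% baseline, either direction, mostly lower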;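 also: median green fluorescence of bound Bodipy-FL-GTP per Rab7 bead population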
HRas wt GTP bind = changes GTP binding to wildtype human HRas | 0.14% of 190,000 active | GTP binding activity, % at 10 µM | GST-Ras wt beads, Bodipy-FL-GTP binding, flow cytometry; actives lie on both sides | P01112 | AID 759;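 active = GTP binding activity at least 20% away from the 100% baseline, either lowered as inhibitor or raised as activator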;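 also: 0% = unlabeled GTP competition control and 100% = no-compound control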
Target sequence (P01112 whole entry, looked up): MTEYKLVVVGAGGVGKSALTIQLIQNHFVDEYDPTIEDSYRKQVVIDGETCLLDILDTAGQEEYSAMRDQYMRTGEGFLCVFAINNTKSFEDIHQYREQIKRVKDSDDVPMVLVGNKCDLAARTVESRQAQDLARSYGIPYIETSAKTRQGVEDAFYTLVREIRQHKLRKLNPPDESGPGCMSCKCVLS
Rac1 mut GTP = modulators of GTP binding to human Rac1 activated mutant; P63000; GST-Rac1 activated beads, fluorescent GTP binding, flow cytometry; actives lie on both sides; 100% means binding = to untreated wells; percent activity (GTP binding), % at 10 µM; 0.11% of 190,000 active; AID 764;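 active = GTP binding at least 20 percentage points away from the 100% baseline, in either direction, so actives lie on both sides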
Rac1 wt GTP bind = human Rac1 wildtype GTP binding, inhibitors and activators; P63000; GST-Rac1 beads, fluorescent GTP binding, flow cytometry; actives lie on both sides; 0 = cold GTP competed, 100 = untreated; GTP binding activity (% of control), % at 10 µM; 0.27% of 190,000 active;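 active = GTP binding activity at least 20 points away from the 100% control level, either lower or higher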
Cdc42 wt GTP = changes GTP binding to wildtype human Cdc42. GST-Cdc42 beads, Bodipy-GTP binding, flow cytometry; actives lie on both sides. percent activity (GTP binding), % at 10 µM. 0.2% of 190,000 active. AID 761;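 active = percent activity GTP binding at least 20 points away from the 100% baseline, either down as inhibitor or up as activator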;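 also: median bead fluorescence of bound Bodipy-FL-GTP at 100 nM; 0% = excess unlabeled GTP control and 100% = no compound control; below 100% means less GTP binding so inhibitor and above means activator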
Target sequence (P60953 whole entry, looked up): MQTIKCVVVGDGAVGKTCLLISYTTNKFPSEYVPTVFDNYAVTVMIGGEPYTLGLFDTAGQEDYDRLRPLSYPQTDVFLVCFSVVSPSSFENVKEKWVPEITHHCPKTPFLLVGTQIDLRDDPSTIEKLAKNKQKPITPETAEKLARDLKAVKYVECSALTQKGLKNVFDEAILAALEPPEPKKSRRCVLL
The depositor's hits bear a star; [ ] = remark or other dose.

SMILES	Rab2 wt GTP	Rab7 wt modul	HRas wt GTP bind	Rac1 mut GTP	Rac1 wt GTP bind	Cdc42 wt GTP
CCOC(=O)c1cc[nH]c1C	95	93	93	94	94	94
Cc1nc(NCc2ccccn2)c2ccccc2n1	97	93	99	98	100	97
O=C(OCc1nnc(-c2ccccc2)o1)c1ccc(Cl)cc1	91	92	92	91	91	93
O=C(O)CSc1ncccc1C(=O)O	99	98	102	101	103	104
Cc1ccc(NC(=O)CN2C(=O)S/C(=C\c3ccc(-c4cccc(C(=O)O)c4C)o3)C2=O)cc1C	82	97	89	82	84	79*
COc1ccc(CNc2nc3ccccc3n2Cc2ccc(C)cc2)cc1OC	123*[activator]	115	121*[activator]	125*[activator]	142*[activator]	131*[activator]
O=C(O)c1cccc(-n2cccc2/C=C2/NC(=O)N(c3ccc(Cl)cc3)C2=O)c1	75*	88	82	76*	67*	72*
CSC1=NC2(CCCCC2)CC12C=CC(=O)C=C2	97	96	98	100	103	101
NS(=O)(=O)c1ccc(CCN2C(=O)/C(=C\c3ccc(Cl)cc3)SC2=S)cc1	82	85	84	85	77*	84
Cc1cc(NCc2ccccn2)n2c(nc3ccccc32)c1C#N	70*	78*	75*	84	66*	72*
O=C(NCCN1CCN(c2cccc(Cl)c2)CC1)c1ccc(CSc2nc3ccncc3[nH]2)cc1	95	96	97	95	105	95
O=C(Cc1ccc(Cl)cc1)Nc1ccc(SC(F)F)cc1	98	95	99	99	101	101
CCCCn1c(SCC(=O)Nc2cc(C(F)(F)F)cc(C(F)(F)F)c2)nnc1C(CC)N(C)C (stereo not given)	100	104	101	98	104	101
CCOc1cc(/C=N/Nc2nncc(-c3ccccc3)n2)ccc1O	85	87	83	87	74*	84
CCCc1cc(NCc2ccccn2)n2c(nc3ccccc32)c1C#N	83	93	86	88	75*	81
Fc1ccccc1Cc1noc(CN2CCN(C/C=C/c3ccccc3)CC2)n1	95	96	98	99	104	99
Cc1cc(-c2nnc3n2N=C(c2ccc(-c4ccccc4)cc2)CS3)n[nH]1	79*	87	78*	81	75*	76*
Cc1oc2c(O)c(O)ccc2c(=O)c1-c1cnn(-c2ccccc2)c1	101	101	99	95	97	100
COc1cccc(C2CC(c3ccccc3OC)n3ncnc3N2)c1 (stereo not given)	99	100	100	98	107	98
Cc1ccc(-n2c(-c3cnccn3)n[nH]c2=S)c(Br)c1	82	84	80	80	81	79*
Cc1ccccc1NC(=O)c1cc2c(C)nc3ccccc3c2o1	88	92	90	90	84	88
COc1ccc(N(CC(=O)Nc2ccccc2C(=O)NCCc2ccccc2)S(C)(=O)=O)cc1OC	102	97	103	101	101	103
CCN=C1S/C(=C\c2cn(CC)c3ccccc23)C(=O)N1CC	102	103	102	100	103	100
Cc1cc(C(=O)OCC(=O)Nc2ccc(S(N)(=O)=O)cc2)c2ccccc2n1	95	100	93	93	93	93
CC(=O)Nc1ccc(-c2ccc3nnc(C)n3n2)cc1	93	95	92	92	90	92
SMILES	Rab2 wt GTP	Rab7 wt modul	HRas wt GTP bind	Rac1 mut GTP	Rac1 wt GTP bind	Cdc42 wt GTP
O=S1(=O)N=C(N(CCO)/N=C/c2ccccc2)c2ccccc21	70*	91	72*	83	70*	71*
CCOc1ccc(C(CC(=O)O)NC(=O)c2sc3ccccc3c2Cl)cc1 (stereo not given)	94	97	96	94	95	94
O=C(/C=C/c1ccccc1)NC(NC(=S)Nc1ccc(C(=O)O)cc1)C(Cl)(Cl)Cl (stereo not given)	79*	88	87	91	88	96
CC(C)(C)NC(=O)COC(=O)c1ccc(S(=O)(=O)N2CCCC2)cc1	98	103	100	98	100	100
CCC(=O)NC1CCN(C(=S)NC)CC1	98	98	98	94	99	95
CCOc1ccccc1NC(=O)C(NCC1(N2CCCCC2)CCCCC1)c1ccccc1 (stereo not given)	96	92	94	94	96	96
O=C(OCCN1CCCCC1)c1cc2ccccc2o1	106	102	106	102	123*[activator]	114
c1ccc2[nH]c3cc4ncnc4cc3nc2c1	77*	87	77*	91	79*	83
CN1CCN(c2ccccc2NC(=O)c2ccc(-c3cccc([N+](=O)[O-])c3)o2)CC1	106	106	107	107	123*[activator]	108
COC(=O)C1=C(C)NC(=O)/C1=C\c1cc(C)n(-c2c(C)cccc2C)c1C	123*[activator]	112	122*[activator]	110	113	121*[activator]
O=C(CSc1ncn[nH]1)Nc1ccc(OCc2ccccc2)cc1	95	97	94	94	95	91
O=C(c1ccc2c(=O)n(-c3ccccc3)c(=O)[nH]c2c1)N1CCN(c2ccc(F)cc2)CC1	105	107	105	101	110	106
O=C(O)c1cc([N+](=O)[O-])ccc1NCc1ccccc1Cl	129*[activator]	114	125*[activator]	133*[activator]	146*[activator]	129*[activator]
Cc1cc(NC(=O)c2cccc(C(=O)Nc3cc(C)on3)n2)no1	80	93	80	91	88	79*
Cn1c(=O)n(Cc2ccc(F)cc2)c(=O)c2c1nc1n2CCN1Cc1ccco1	77*	92	81	89	75*	80
COC(=O)c1ccc(CN2C(=O)C3CCCCC3C2=O)o1 (stereo not given)	99	100	98	97	104	103
Cc1cccc(NC(=O)CN2C(=O)N/C(=C/c3ccc(-c4cccc(C(=O)O)c4C)o3)C2=O)c1	92	93	91	92	97	93
CCN1/C(=C\C=C2\C(=O)N(c3ccccc3)C(=S)N2C)Sc2ccccc21	87	83	78*	85	83	83
Cc1cc2nnc(SCC(=O)N3CCCCCC3)n2c(N)n1	99	106	100	97	99	99
